Test [1] can be described thus: ATG_GLI_CIS: Attagene CIS-FACTORIAL HepG2 Assay for human Zinc Finger Protein GLI1 (AID 2282945). The note with it: HepG2, Attagene cis-factorial reporter mRNA, GLI element; actives raise or lower the signal. Summed up: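 Bidirectional curve fits relative to DMSO, using reporter mRNA levels from RT-PCR plus capillary electrophoresis. Cells were HepG2 transiently carrying cis-regulated reporter constructs, harvested 24 h after dosing.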

Test [2] is described as follows: ATG_ISRE_CIS: Attagene CIS-FACTORIAL HepG2 Assay for human Interferon Regulatory Factor 1 (IRF1) binding to an Interferon-Stimulated Response Element (ISRE) (AID 2282948). The note with it: HepG2 ISRE cis-reporter (Attagene), mRNA transcription readout; actives raise or lower the signal. Summed up: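 Read-out: fluorescent RT-PCR products resolved by capillary electrophoresis, reporting endogenous transcription factor activity via ISRE-driven reporter mRNA in transfected HepG2 cells dosed for 24 h; gain or loss fitted relative to DMSO.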

Test [3] in a line: ATG_M_32_CIS: Attagene CIS-FACTORIAL HepG2 Assay for M32 Transcription Factor (Internal Marker) (AID 2282949).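 Also: background control marker of the multiplexed CIS panel rather than a real target.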 The note with it: HepG2 Attagene cis-factorial M32 reporter, mRNA; actives raise or lower the signal. The method in brief: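 Using DMSO as baseline, bidirectional curve fits were applied to reporter mRNA signals. These came from transiently transfected HepG2 cells exposed for 24 h, with RNA analysed by RT-PCR, FAM primer extension, HpaI digestion and CE.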

Test [4] can be described thus: ATG_M_06_CIS: Attagene CIS-FACTORIAL HepG2 Assay for M06 Transcription Factor (Internal Marker) (AID 2282950). As to conditions: HepG2 Attagene CIS-FACTORIAL M06 internal marker reporter; actives raise or lower the signal. The method in brief: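 Steps: transfect HepG2 with multiplexed cis-element reporter constructs; dose chemical 24 h; extract RNA with DNase treatment; reverse-transcribe, PCR-amplify, 6-FAM label, HpaI digest; separate fragments by capillary electrophoresis. Activity fitted both directions versus DMSO.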

Test [5] has as its target Hypoxia-inducible factor 1-alpha (Homo sapiens) (UniProt Q16665). As to the kind of experiment: ATG_HIF1a_CIS: Attagene CIS-FACTORIAL HepG2 Assay for human Hypoxia Inducible Factor 1 (HIF1A) (AID 2282951). The note with it: HepG2 Attagene cis-factorial HIF1a reporter transcription; actives raise or lower the signal. The method in brief: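 HepG2, transient cis-reporter library, 24 h dosing. RNA → RT (oligo dT) → PCR → 6-FAM primer extension → HpaI → CE. Bidirectional curve fit vs DMSO.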

In test [6] the target is Hepatocyte nuclear factor 6 (Homo sapiens) (UniProt Q9UBC0). Nature of the test: ATG_HNF6_CIS: Attagene CIS-FACTORIAL HepG2 Assay for human Hepatocyte Nuclear Factor 6 (HNF6) (AID 2282952). As to conditions: HepG2 Attagene cis-factorial HNF6 reporter transcription; actives raise or lower the signal. The method in brief:
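Using cis-element reporters in HepG2 liver cells, the assay tracks endogenous factor-driven transcription 24 h post-dosing. Signal comes from 6-FAM-labelled, HpaI-digested RT-PCR fragments, with gain or loss scored against DMSO.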

For test [7], the target named is Heat shock factor protein 1 (Homo sapiens) (UniProt Q00613). Nature of the test: ATG_HSE_CIS: Attagene CIS-FACTORIAL HepG2 Assay for human Heat Shock Transcription Factor 1 (HSE) (AID 2282953). As to conditions: HepG2 HSE cis-reporter, Attagene RNA transcription; actives raise or lower the signal. Summed up: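 Cells were transfected with cis-element-driven reporter constructs, dosed for 24 h, then total RNA was reverse-transcribed and reporter cDNA amplified, FAM-labelled and digested with HpaI. Fragments were resolved by capillary electrophoresis; gain or loss was fitted against DMSO.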
Heat shock factor protein 1 (Homo sapiens), sequence (Q00613 whole entry, looked up, the tested form may be a part): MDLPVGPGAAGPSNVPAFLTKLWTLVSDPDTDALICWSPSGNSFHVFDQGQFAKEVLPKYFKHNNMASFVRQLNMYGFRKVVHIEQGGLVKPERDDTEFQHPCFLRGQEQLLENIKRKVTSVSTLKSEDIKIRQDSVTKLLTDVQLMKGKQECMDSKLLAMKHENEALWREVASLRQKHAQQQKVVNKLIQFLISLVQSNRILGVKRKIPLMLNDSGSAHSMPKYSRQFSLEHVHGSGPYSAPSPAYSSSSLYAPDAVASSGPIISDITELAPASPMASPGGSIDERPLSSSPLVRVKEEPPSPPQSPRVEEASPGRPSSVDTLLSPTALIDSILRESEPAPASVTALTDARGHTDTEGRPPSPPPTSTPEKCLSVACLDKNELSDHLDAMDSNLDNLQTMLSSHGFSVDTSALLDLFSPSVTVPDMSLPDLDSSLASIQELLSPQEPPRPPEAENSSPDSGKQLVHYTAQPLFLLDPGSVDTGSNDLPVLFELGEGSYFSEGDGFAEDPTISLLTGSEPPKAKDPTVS

Test [8] in a line: ATG_MRE_CIS: Attagene CIS-FACTORIAL HepG2 Assay for human Metal Responsive Element (MRE) (AID 2282954). As to conditions: HepG2 MRE cis-reporter transcription, Attagene multiplex; actives raise or lower the signal. The method in brief:
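Multiplexed cis-reporter assay in human HepG2 liver cells, 24 h incubation with test chemical. Reporter transcripts measured by RT-PCR and capillary electrophoresis; values from bidirectional curve fitting versus DMSO.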

Test [9] deals with Paired box protein Pax-6 (Homo sapiens) (UniProt P26367). Nature of the test: ATG_Pax6_CIS: Attagene CIS-FACTORIAL HepG2 Assay for human Paired Box 6 (PAX6) (AID 2282956). The note with it: HepG2 CIS-FACTORIAL PAX6 reporter transcription, RNA readout; actives raise or lower the signal. The method in brief: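 Readout: reporter transcript fluorescence after RT-PCR and capillary electrophoresis. Cells: HepG2, transiently transfected with cis-regulated MRTUs. Exposure 24 h. Gain or loss of signal fitted bidirectionally relative to DMSO.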
Paired box protein Pax-6 (Homo sapiens), sequence (P26367 whole entry, looked up): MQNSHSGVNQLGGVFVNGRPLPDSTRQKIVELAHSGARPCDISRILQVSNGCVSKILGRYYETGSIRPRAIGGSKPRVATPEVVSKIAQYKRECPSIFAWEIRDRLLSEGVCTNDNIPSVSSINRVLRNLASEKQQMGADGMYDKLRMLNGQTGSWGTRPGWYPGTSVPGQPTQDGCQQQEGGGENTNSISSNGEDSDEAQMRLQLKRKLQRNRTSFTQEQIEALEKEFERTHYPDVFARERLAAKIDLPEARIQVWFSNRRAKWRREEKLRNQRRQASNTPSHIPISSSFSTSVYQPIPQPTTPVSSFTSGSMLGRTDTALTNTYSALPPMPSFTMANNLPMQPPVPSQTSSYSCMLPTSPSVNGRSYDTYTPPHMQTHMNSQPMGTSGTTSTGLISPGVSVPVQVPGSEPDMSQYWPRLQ

The nature of test [10]: ATG_PXRE_CIS: Attagene CIS-FACTORIAL HepG2 Assay for human Pregnane X Receptor Element (PXRE) (AID 2282957). The note with it: HepG2 Attagene CIS-FACTORIAL PXRE reporter, mRNA; actives raise or lower the signal. Summed up:
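Using HepG2 transfected with multiple reporter transcription units, endogenous factor-driven transcription was scored as reporter mRNA after 24 h exposure.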

The nature of test [11]: ATG_PPRE_CIS: Attagene CIS-FACTORIAL HepG2 Assay for human Peroxisome Proliferator-activated Response Element (PPRE) (AID 2282958). As to conditions: HepG2 PPRE cis-element reporter, Attagene transcription factor profiling; actives raise or lower the signal. The method in brief: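 Transcript-level reporter induction in transfected HepG2 cells after 24 h chemical exposure, quantified by fluorescence from RT-PCR products separated by capillary electrophoresis.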

Test [12] can be described thus: ATG_RORE_CIS: Attagene CIS-FACTORIAL HepG2 Assay for human RAR-related Orphan Receptor Element (RORE) (AID 2282959). As to conditions: HepG2 Attagene cis-factorial RORE reporter, mRNA; actives raise or lower the signal. Summed up: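 Multiplexed reporter assay measuring mRNA induction from a cis promoter element in transiently transfected HepG2 cells after 24 h treatment. Detection via RT-PCR and capillary electrophoresis fluorescence; DMSO serves as baseline.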

The nature of test [13]: ATG_Sox_CIS: Attagene CIS-FACTORIAL HepG2 Assay for human SRY-box transcription factor (SOX) (AID 2282960). As to conditions: HepG2 Attagene cis-factorial SOX reporter, mRNA; actives raise or lower the signal. Summed up: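 Cells were transfected with reporter constructs under cis-regulatory promoters, then exposed to chemicals for 24 h. Reporter transcripts were quantified by fluorescence after RT-PCR and capillary electrophoresis; activity was fitted in both directions against DMSO.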

The nature of test [14]: ATG_SREBP_CIS: Attagene CIS-FACTORIAL HepG2 Assay for human Sterol Regulatory Element Binding (SREBP) (AID 2282962). As to conditions: HepG2 Attagene cis-factorial SREBP reporter, mRNA; actives raise or lower the signal. The method in brief: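 Readout: fluorescent reporter-transcript peaks resolved by capillary electrophoresis after RT-PCR. Cells were human HepG2 carrying transfected cis-promoter reporter constructs, dosed for 24 h. Gain or loss of signal was fitted against DMSO controls.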

Test [15] has as its target Signal transducer and activator of transcription 3 (Homo sapiens) (UniProt P40763). As to the kind of experiment: ATG_STAT3_CIS: Attagene CIS-FACTORIAL HepG2 Assay for human Signal Transducer and Activator of Transcription 3 (STAT3) (AID 2282963). As to conditions: HepG2, Attagene cis-factorial STAT3 reporter transcription; actives raise or lower the signal. Summed up:
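Cis-factorial format: endogenous transcription factors in HepG2 drive transfected reporter units. After 24 h treatment, reporter RNA was reverse-transcribed, amplified, FAM-labelled and HpaI-digested before CE analysis; activity scored in both directions against DMSO.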

Test [16] can be described thus: ATG_TA_CIS: Attagene CIS-FACTORIAL HepG2 Assay for human TA Basal Promoter (AID 2282964). The note with it: HepG2 Attagene CIS-factorial TA basal promoter reporter; actives raise or lower the signal. Summed up: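 Steps: transfect HepG2 with MRTUs; dose 24 h; isolate RNA, DNase-treat, reverse-transcribe; PCR and FAM-label reporter cDNA; digest with HpaI 2h at 37 C; run capillary electrophoresis. Activity fitted both directions against DMSO.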

Test [17] can be described thus: ATG_PBREM_CIS: Attagene CIS-FACTORIAL HepG2 Assay for human Phenobarbital-responsive Enhancer Module (PBREM) (AID 2282955). As to conditions: HepG2 PBREM cis-reporter, Attagene multiplexed transcription; actives raise or lower the signal. Summed up:
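HepG2, transient MRTU transfection, 24 h dosing; RNA → oligo(dT) RT → PCR → 6-FAM extension → HpaI → CE. Bidirectional fit vs DMSO.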

Test [18] addresses Transcription factor Sp1 (Homo sapiens) (UniProt P08047). Nature of the test: ATG_Sp1_CIS: Attagene CIS-FACTORIAL HepG2 Assay for human Specificity Protein 1 (Sp1) (AID 2282961). As to conditions: HepG2 Sp1 cis-reporter transcription, actives raise or lower the signal. Summed up: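 Measures mRNA induction of an Sp1-linked reporter in HepG2 cells 24 h post-dosing. Multiplexed reporters read by RT-PCR and capillary electrophoresis; DMSO serves as negative control and baseline.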

One may read the AC50 as the midpoint of the concentration-response curve, whichever way the signal moves.

Activity calls are given as the source filed them. The calls were made as follows: active = hit-call score of the fitted dose curve at least 0.9, where 1 is the maximum; inactive = score below 0.9.

Hepatocyte nuclear factor 6 (Homo sapiens), sequence (Q9UBC0 whole entry, looked up, the tested form may be a part): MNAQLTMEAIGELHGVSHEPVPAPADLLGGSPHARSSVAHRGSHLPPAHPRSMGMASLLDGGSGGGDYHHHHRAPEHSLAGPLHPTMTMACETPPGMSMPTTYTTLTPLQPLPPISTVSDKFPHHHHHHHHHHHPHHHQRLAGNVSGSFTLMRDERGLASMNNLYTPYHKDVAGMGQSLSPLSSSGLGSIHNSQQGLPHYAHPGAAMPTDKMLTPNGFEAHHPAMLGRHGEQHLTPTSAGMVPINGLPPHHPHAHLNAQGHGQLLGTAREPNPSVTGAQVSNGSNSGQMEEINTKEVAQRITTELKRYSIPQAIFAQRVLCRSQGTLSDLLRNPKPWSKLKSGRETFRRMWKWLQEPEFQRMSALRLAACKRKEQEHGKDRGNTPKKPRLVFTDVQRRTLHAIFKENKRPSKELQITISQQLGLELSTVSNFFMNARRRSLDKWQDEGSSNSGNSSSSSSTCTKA
Signal transducer and activator of transcription 3 (Homo sapiens), sequence (P40763 whole entry, looked up): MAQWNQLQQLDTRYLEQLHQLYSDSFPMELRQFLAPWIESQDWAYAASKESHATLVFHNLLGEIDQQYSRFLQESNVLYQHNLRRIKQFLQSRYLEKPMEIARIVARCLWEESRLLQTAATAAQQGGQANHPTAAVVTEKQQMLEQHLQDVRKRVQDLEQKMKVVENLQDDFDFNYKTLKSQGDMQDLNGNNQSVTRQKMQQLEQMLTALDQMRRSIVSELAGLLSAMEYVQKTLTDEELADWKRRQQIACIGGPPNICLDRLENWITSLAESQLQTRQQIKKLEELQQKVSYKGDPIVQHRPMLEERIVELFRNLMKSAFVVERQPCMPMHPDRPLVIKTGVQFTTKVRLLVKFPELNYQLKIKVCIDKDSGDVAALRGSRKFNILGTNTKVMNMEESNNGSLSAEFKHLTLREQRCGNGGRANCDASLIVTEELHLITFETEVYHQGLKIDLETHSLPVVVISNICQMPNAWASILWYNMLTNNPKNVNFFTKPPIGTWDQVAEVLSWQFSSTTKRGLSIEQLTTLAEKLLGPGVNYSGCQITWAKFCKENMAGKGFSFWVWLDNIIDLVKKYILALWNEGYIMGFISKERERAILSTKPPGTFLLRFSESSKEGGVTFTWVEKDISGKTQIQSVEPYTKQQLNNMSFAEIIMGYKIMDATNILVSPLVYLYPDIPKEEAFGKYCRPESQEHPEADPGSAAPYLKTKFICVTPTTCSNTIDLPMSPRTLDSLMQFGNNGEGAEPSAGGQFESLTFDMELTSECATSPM
Transcription factor Sp1 (Homo sapiens), sequence (P08047 whole entry, looked up): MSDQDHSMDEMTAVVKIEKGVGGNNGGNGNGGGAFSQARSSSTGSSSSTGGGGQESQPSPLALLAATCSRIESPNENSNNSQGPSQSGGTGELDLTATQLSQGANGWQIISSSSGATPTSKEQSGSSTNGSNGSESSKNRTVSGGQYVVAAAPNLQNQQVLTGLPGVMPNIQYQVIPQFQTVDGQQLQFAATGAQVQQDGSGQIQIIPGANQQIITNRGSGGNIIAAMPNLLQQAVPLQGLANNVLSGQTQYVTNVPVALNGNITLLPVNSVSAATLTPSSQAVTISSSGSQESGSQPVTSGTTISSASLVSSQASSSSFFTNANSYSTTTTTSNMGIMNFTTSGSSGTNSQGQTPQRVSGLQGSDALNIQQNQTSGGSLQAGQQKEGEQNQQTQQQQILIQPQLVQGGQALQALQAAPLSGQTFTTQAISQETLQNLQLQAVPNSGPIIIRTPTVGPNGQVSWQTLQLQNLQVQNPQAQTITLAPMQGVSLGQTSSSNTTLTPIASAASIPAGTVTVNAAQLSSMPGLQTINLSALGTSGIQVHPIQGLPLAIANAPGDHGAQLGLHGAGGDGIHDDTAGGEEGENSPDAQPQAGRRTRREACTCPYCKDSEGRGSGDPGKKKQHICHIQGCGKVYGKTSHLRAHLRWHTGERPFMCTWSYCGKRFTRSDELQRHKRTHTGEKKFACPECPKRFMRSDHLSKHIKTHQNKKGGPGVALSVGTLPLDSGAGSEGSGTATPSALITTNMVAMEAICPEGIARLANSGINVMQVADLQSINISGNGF
Hypoxia-inducible factor 1-alpha (Homo sapiens), sequence (Q16665 whole entry, looked up): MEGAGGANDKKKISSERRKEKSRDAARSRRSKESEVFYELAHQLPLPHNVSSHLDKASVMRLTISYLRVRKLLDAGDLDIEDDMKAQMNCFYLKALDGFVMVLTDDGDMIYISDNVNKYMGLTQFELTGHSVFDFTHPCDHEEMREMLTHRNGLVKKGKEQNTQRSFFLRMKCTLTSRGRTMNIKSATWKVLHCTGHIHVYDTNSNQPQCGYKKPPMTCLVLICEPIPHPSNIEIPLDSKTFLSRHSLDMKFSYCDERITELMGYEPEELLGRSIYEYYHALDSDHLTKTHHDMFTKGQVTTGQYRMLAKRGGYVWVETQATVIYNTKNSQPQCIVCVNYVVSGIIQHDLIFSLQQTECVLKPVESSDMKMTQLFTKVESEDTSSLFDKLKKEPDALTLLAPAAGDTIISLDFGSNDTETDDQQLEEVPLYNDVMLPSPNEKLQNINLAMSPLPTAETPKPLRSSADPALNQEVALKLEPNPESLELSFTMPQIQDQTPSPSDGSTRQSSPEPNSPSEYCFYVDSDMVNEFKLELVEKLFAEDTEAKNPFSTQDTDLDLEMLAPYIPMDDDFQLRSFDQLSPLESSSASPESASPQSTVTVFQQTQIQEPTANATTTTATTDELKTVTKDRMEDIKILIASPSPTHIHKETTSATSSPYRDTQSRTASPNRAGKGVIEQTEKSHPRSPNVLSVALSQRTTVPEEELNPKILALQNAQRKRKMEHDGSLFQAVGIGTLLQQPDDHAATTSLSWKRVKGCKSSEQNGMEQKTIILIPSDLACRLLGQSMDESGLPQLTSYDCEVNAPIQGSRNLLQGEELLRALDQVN

In the case of `CCCCN(CCCC)CCCCCCN(CCCC)CCCC`, the call in test [1], in test [2], in test [3], in test [4], in [5] and in [6] was inactive. For the same molecule, the call in test [7], in test [8], in [9], in test [10], in [11] and in test [12] was inactive. The molecule was called inactive in [13], in [14], in test [15] and in test [16].
With `CCC(CC)CO`, the outcome in test [1], in test [2], in [3], in test [4], in test [5] and in [6] was inactive. In addition, the molecule was classed as inactive in test [7], in test [8], in test [17], in test [10], in test [11] and in [12]. Besides, the result in test [13], in test [18], in [14], in test [15] and in test [16] was inactive.
As for `NNC(=O)OCc1ccccc1`, the call in test [1], in test [2], in [3], in test [4], in test [5] and in test [6] was inactive. In addition, the result in [7], in [8], in test [17], in [10], in [11] and in test [12] was inactive. Further, the call in [13], in test [14], in [15] and in test [16] was inactive.
Take `C=C(C)C(N)=O`: the call in [1], in [2], in test [3], in test [4], in [5] and in [6] was inactive. Further, the molecule was called inactive in test [7], in test [8], in test [17], in test [9], in test [10] and in test [12]. Also, the result in [13], in test [14], in test [15] and in [16] was inactive.
Turning to `CCNC(=S)NCC`, the outcome in test [1], in test [2], in test [3], in test [4], in test [5] and in [6] was inactive. The result in [7], in [8], in [9], in test [10], in test [11] and in [12] was inactive. Besides, the molecule was called inactive in [13], in test [18], in [14], in test [15] and in test [16].
For `CCCCOCCOCCOCCO`, the outcome in test [1], in test [2], in [3], in test [4], in test [5] and in test [6] was inactive. The molecule was called inactive in [7], in [8], in test [17], in test [9], in test [10] and in [12]. Further, the molecule was classed as inactive in test [13], in [18], in test [14], in test [15] and in test [16].
In the case of `CCCCCC#CC(=O)OC`, the molecule was classed as inactive in test [1], in test [2], in test [3], in [4], in [5] and in test [7]. In addition, the molecule was classed as inactive in test [8], in [17], in [9], in [11], in test [12] and in test [13]. Also, the result in test [18] and in test [16] was inactive. Moreover, the AC50 in [10] was 20.2 µM (active).
Take `CCCCCCCCOC(C)=O`: the result in test [1], in [2], in test [3], in test [4], in test [5] and in [6] was inactive. The molecule was classed as inactive in [7], in test [8], in test [9], in test [11], in test [12] and in test [13]. In addition, the outcome in [14], in test [15] and in test [16] was inactive. For the same molecule, the concentration at half-maximal activity (AC50) in test [10] is 73.1 µM (active).
Turning to `CCCCCCCCCCCCOCCOS(=O)(=O)O`, the molecule was classed as inactive in [1], in [2], in [3], in test [4], in test [5] and in test [6]. Besides, the molecule was classed as inactive in [7], in test [8], in test [17], in [11], in test [12] and in test [13]. Besides, the molecule was called inactive in test [18], in test [14] and in [16]. Moreover, the AC50 in test [10] is 14.2 µM (active).

(Values after PubChem BioAssay (EPA / NIEHS).)
